# Menin MLL FP TR: inhibitors of human menin-MLL interaction, mutant MLL peptide | actives 0.23% (n = 270,000) | Menin + Texas Red MLL mutant peptide, fluorescence polarization | Potency, µM (top dose mostly 61.6 µM), for the others: at the highest dose FP activity change, negative = inhibition, most hits filed as inhibitors; active = well fitted inhibition curve with a large enough effect in the polarisation, with a control signal flat, not every such curve was filed as active; inconclusive = small, poorly fitted or top-dose-only effect, or effect the other way, or a change in a side signal; inactive = no such curve, though single readings can be large or run the other way; the % refers to the polarisation; also: potency is read from the fitted curve at half-maximal effect; % of control where 0% means no effect
# MLL CXXC-DNA inh: blocks binding of human MLL CXXC domain to DNA | Q03164 | MLL-CXXC / FITC-HOXA9 DNA fluorescence polarization | Potency, µM (doses to about 115 µM), inactives show at the highest dose activity change, negative = inhibition, usual class: inhibitors | actives 0.037% (n = 290,000) | AID 2662; active = well fitted inhibition curve with a large enough effect in the polarisation, with a control signal flat, not every such curve was filed as active; inconclusive = small, poorly fitted or top-dose-only effect, or effect the other way, or a change in a side signal; inactive = no such curve, though single readings can be large or run the other way; the % refers to the polarisation; also: potency is read from the fitted curve at half-maximal effect
#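 Fluorescence polarization: 7 uM MLL-CXXC (stock) preincubated 5 min with compounds, then 50 nM fluorescein-HOX-A9 DNA (stock) added; 30 min ambient. Buffer 50 mM Tris-HCl pH 7.5, 50 mM NaCl, 1 mM DTT, 0.05% BSA.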
# hERG WT inh: blocks the wildtype human KCNH2 potassium channel; Q12809; U2OS, BacMam KCNH2, thallium flux FluxOr; hits give low values; activity change, % at 1.84 µM; actives 0.37% (n = 340,000); AID 720551;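 active = maximum activity change below -70%; inconclusive = maximum activity change between -70% and -50%; inactive = maximum activity change above -50%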; also: % is scaled to controls: 0 for no effect and ±100 for the full control effect
# Target sequence (Q12809 whole entry, looked up): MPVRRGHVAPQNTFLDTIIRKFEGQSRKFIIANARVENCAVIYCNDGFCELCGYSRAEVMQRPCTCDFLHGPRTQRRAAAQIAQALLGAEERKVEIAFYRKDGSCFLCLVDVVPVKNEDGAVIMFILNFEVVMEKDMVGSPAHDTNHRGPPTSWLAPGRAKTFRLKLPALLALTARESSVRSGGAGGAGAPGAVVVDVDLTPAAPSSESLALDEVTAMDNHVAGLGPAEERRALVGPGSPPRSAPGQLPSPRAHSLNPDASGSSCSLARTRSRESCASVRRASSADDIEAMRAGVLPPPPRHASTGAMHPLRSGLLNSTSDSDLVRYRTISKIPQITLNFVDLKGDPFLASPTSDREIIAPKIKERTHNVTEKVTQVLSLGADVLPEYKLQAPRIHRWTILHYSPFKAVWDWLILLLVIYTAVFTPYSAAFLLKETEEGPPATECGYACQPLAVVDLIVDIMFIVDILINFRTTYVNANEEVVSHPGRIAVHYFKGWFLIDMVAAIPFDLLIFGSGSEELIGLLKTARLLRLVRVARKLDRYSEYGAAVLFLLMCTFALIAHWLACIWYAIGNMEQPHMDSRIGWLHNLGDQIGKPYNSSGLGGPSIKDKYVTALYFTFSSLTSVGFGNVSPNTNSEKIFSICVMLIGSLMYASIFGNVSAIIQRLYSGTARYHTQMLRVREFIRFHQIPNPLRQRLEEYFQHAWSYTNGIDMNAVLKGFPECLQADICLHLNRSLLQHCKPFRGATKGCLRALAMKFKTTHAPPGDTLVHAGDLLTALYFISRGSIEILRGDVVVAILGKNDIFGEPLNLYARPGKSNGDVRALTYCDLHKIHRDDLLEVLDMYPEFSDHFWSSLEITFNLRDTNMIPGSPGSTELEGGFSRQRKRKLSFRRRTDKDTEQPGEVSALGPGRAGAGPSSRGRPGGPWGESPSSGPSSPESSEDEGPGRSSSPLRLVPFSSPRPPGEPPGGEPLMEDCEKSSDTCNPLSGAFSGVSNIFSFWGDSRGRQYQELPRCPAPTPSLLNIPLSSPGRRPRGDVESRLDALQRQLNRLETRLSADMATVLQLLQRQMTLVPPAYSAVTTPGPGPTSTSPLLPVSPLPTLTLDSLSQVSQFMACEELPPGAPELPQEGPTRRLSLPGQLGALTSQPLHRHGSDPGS
#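 U2OS cells were transduced with wild-type KCNH2 virus (2.03 x 10^8 / mL) for 4 h at room temperature, then cultured overnight at 37 C. Thallium flux was read with FluxOr dye. Rate constants were normalized to DMSO controls.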
# KCNH2 3.1 inh: inhibitors of human KCNH2 3.1 potassium channel isoform; U2OS KCNH2 3.1, thallium flux FluxOr; hits give low values; activity change, % (tested at about 1.8 µM); actives 0.95% (n = 340,000);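 active = maximum activity change below -70%; inconclusive = maximum activity change from -70% to -50%; inactive = maximum activity change above -50%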;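 also: thallium influx rate constant from kinetic fluorescence after stimulation buffer; % is scaled to controls: 0 for no effect and ±100 for the full control effect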
#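 Normalized rate constant (relative to positive and negative DMSO controls) derived from a 2 min kinetic fluorescence read after stimulation; U2OS cells expressing the 3.1 isoform via virus at 1.77 x 10^8 /mL.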
# Menin MLL FP FL: displaces fluorescein MLL peptide from human menin | Fluorescence polarization, fluorescein-MLL peptide displacement from menin | FP activity change, % at 61.4 µM | 290,000 tested, under 10 active | AID 1766; active = well fitted curve in the direction sought with a large enough effect in the polarisation, not every such curve was filed as active; inconclusive = small, poorly fitted or top-dose-only effect, or effect the other way, or a change in a side signal; inactive = no such curve, though single readings can be large or run the other way; the % refers to the polarisation; also: % of control where 0% means no effect
# * marks the source's active call; other numbers are inactive results; i = inactive; u = inconclusive; x = no result shown; + = active, no number; [ ] = dose if it differs, or a comment. Sampled rows, rich in hits. Any-hit rate of the full collection: about 1.1%.
SMILES,Menin MLL FP TR,MLL CXXC-DNA inh,hERG WT inh,KCNH2 3.1 inh,Menin MLL FP FL
COc1ccc(OCC(=O)Nc2c(C(=O)N3CCN(C)CC3)oc3ccccc23)cc1,x,14.7%,0.5,1.3,x
CCN(CC)c1ccc(S(=O)(=O)N2CCOCC2)cc1NC(=O)CSc1nncn1C,x,x,-18.5,-5.0,x
Cc1ccc(Nc2nc(N)nc(CN3CCN(Cc4ccc5c(c4)OCO5)CC3)n2)cc1C,-10.4%,14.4%,u,-104.1*,-0.4
CCn1c(-c2nn(-c3ccccc3)ccc2=O)n[nH]c1=S,0.1%,-5.8%,+,-10.2,-3.2
Cc1cnn(-c2cc(N/N=C/c3ccc(F)cc3)ncn2)c1,-13.9%,-1.2%,6.0,0.2,2.1
CCN1C(=O)/C(=C/C=C2/Sc3ccccc3N2CCO)SC1=S,u,12.5%,-4.9,-6.6,u
Cc1ccc(C)c(S(=O)(=O)N2CCNCC2)c1,-21.6%,-2.4%,2.5,0.3,-0.5
CCN(CC)S(=O)(=O)c1cccc(NC(=O)CNc2cccc(S(=O)(=O)N3CCOCC3)c2)c1,x,x,4.1,-2.1,x
Cc1csc(NC(C)c2nc3cc(Cl)c(Cl)cc3n2CCCO)n1 (stereo not drawn),x,x,-8.8,-80.1*,x
CC1=CC(C)C(C(=O)O)C(C(=O)N2CCN(C)CC2)C1 (stereo not drawn),2.3%,2.7%,-11.0,12.1,-0.2
Cc1ccc(-c2nc3ccccc3s2)cc1NC(=S)NC(=O)/C=C/c1ccco1,u,4.6%,-3.4,-6.3,9.6
C/C=C(\C)C(=O)NCCN1C2=NC[C@H](Cc3ccccc3)N2C[C@@H]1Cc1ccc(OC)cc1,x,x,-25.8,-83.2*,x
O=[N+]([O-])c1ccc(CN2CCOCCOCCN(Cc3ccc([N+](=O)[O-])cc3)CCOCC2)cc1,-5.4%,3.5%,-89.9*,-114.9*,2.8
O=C1c2cccc(OCC(=O)N3CCCc4ccccc43)c2CCN1Cc1cccnc1,-23.7%,25.1%,11.7,3.8,3.5
O=C(NCCOc1ccccc1)c1ccc2c(c1)S(=O)(=O)c1cc(Cl)ccc1C2=O,x,x,5.6,-44.1,x
CCOc1ccc(-c2nc[nH]c2[N+](=O)[O-])cc1,-0.5%,-3.6%,-8.5,-198.4*,0.3
O=C(NCCCc1ccccc1)c1ccc(CS(=O)Cc2ccc(Cl)cc2)o1 (stereo not drawn),x,16.5%,-43.9,-85.5*,x
O=C(NCCCN1CCN(CCCNC(=O)c2cccc(Cl)c2)CC1)c1cccc(Cl)c1,-13.7%,2.0%,-99.7*,-88.6*,5.6
CCOC(=O)CC(=O)CSCC(=O)Nc1ccc(C)cc1,1.4%,8.7%,-7.9,-75.2*,4.2
Cc1ccc(/C([O-])=C(/C(=S)NCc2ccccc2)[n+]2cccc(CO)c2)cc1[N+](=O)[O-],16.7%,26.6%,-73.5*,1.6,-5.4
COc1ccc2oc(-c3ccc(O)cc3)cc(=O)c2c1,33.2%,x,x,x,u
Cc1cc(=O)n2nc(N3CCCC3C(=O)Nc3cccc(F)c3)sc2n1 (stereo not drawn),-9.1%,x,-3.5,-1.4,4.6
Cc1ccc(CNC(=O)CSc2nc3ccsc3c(=O)n2Cc2ccccn2)cc1,-8.1%,7.8%,1.9,-5.3,0.7
CCOC(=O)/C=C(\C)Sc1cc(=O)oc2ccccc12,-12.2%,3.1%,-1.9,-8.4,4.4
CCCCc1ccc(NC(=O)C(=O)NCCN2CCN(C(=O)c3ccc([N+](=O)[O-])cc3)CC2)cc1,u,6.7%,u,-100.8*,-6.9
SMILES,Menin MLL FP TR,MLL CXXC-DNA inh,hERG WT inh,KCNH2 3.1 inh,Menin MLL FP FL
CC(C)N(C)CCOC(=O)C1COc2ccccc2O1 (stereo not drawn),x,-2.4%,1.1,-203.7*,-1.8
C=CCNc1nc(C(=O)OCC(=O)Nc2c(Cl)cccc2C(F)(F)F)cs1,x,x,5.3,10.8,x
CCn1c(C(=O)NC2CCC(C)CC2)cc2sccc21 (stereo not drawn),u,23.3%,-233.3*,-2.5,1.6
COc1ccc(C(=O)N2CCC[C@@]3(CCN(Cc4ccccc4OC)C3)C2)cc1,-22.5%,x,x,x,-1.5
CC(C)CCn1cnc2c(cnn2-c2ccc(F)cc2)c1=O,-5.1%,-11.6%,-181.2*,-136.7*,-0.2
CCOC(=O)c1ccc(NC(=O)Nc2ccc3c(c2)OCCO3)cc1,u,-5.7%,-75.6*,24.7,0.1
COc1cc(NC(=O)c2ccccc2F)ccc1NC(=O)c1cc2ccccc2o1,5.8%,36.2%,0.4,-71.2*,-5.3
O=C(CSc1nnnn1C1CC1)Nc1cc(S(=O)(=O)N2CCCC2)ccc1Cl,x,x,0.8,4.2,x
N#CC(C(=O)NC1CC1)c1nc2ccccc2nc1N1CCN(C/C=C/c2ccccc2)CC1 (stereo not drawn),-1.0%,11.5%,-104.0*,-85.8*,u
Cc1noc(C)c1-c1ccc2ncnc(NCc3cccc(-c4ccccc4)c3)c2c1,16.4%,x,x,x,3.8
O=C(NCCN1CCOCC1)c1cccc(NS(=O)(=O)c2ccc(Br)cc2)c1,x,x,-7.3,-1.8,x
CCc1nn2c(=O)cc(CSCC(=O)Nc3ccccc3F)nc2s1,x,20.0%,-28.3,-8.8,x
CC1=CC(C)(C)C(C(=O)O)C(C(=O)O)C1 (stereo not drawn),-6.4%,-4.2%,-108.7*,3.0,-0.4
O=S(=O)(c1ccc(F)cc1)N1CCN(CC(O)COc2ccccc2F)CC1 (stereo not drawn),1.3%,0.4%,-6.8,-2.7,-2.1
CCN(CC)CCN(C(=O)/C=C/c1cccs1)c1nc2ccc(Cl)cc2s1,x,-7.3%,-148.7*,-99.9*,x
Cc1ccc(CN2CCN(CCCn3cnc4c(OCc5ccccc5)ncnc43)CC2)cc1,x,x,-127.0*,-96.7*,x
CCC1(c2ccccc2)NC(=O)N(CC(=O)NNC(=O)c2ccc(F)cc2)C1=O (stereo not drawn),x,x,2.0,-2.3,x
COc1ccc(CNS(=O)(=O)c2cn(C)c(=O)n(C)c2=O)cc1,x,-2.1%,9.8,8.5,x
O=C(CSc1ccc(Cl)cc1)N1CCN(c2ccc([N+](=O)[O-])cc2Cl)CC1,10.9%,7.0%,u,-88.1*,-0.1
COc1ccc(CN2CCC(n3nccc3NC(=O)c3cccc(F)c3)CC2)cc1O,-18.4%,-3.7%,-109.5*,-109.9*,1.8
NS(=O)(=O)c1ccc(CCNCc2ccccc2OCc2ccc(Cl)cc2)cc1,-12.9%,u,-0.3,-70.9*,-0.3
Cc1cc2nc3c(=O)[nH]c(=O)nc-3n(CC(O)C(O)C(O)CO)c2cc1C (stereo not drawn),-2.4%,x,x,x,u
COc1ccc(CN2CCN(c3ncnc4scc(-c5ccc(F)cc5)c34)CC2)cc1,-41.1%,9.6%,u,-97.1*,-12.5
COc1ccc(NCc2nnc(-c3ccccc3)o2)cc1,x,55.7%,9.7,-1.0,x
O=[N+]([O-])c1ccc(COc2ccc(CN3CCOCC3)cc2)cc1,x,x,11.1,-18.2,x
COc1ccc(OCC(=O)Nc2c(C(=O)N(CCN(C)C)Cc3ccco3)oc3ccccc23)cc1,-14.8%,-6.6%,u,-111.3*,0.2
COc1ccc(NC(=O)C2=CC(c3ccc(C)cc3)=NS(=O)(=O)N2C)cc1,41.3%,x,9.2,-2.7,11.6
COC1OC2COC(c3ccccc3)OC2C2OC(c3ccccc3)OC12 (stereo not drawn),x,x,21.4,-14.8,x

# Screens: PubChem BioAssay, National Center for Advancing Translational Sciences (NCATS)
